23 compounds from PubChem BioAssay can be followed below.

Values joined by “and” are separate entries in the source; they are usually repeats but may differ in a detail not shown here. Identical values can stand only once. Records with an inconclusive call do not appear. Active and inactive are the calls of the source.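 Rule for the calls, unless noted: active = fitted half-maximal concentration within 10 nM to 100 µM, steepness 0.5 to 2, significant signal drop, low assay interference; inactive = the rest.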

Assay [1] is described as follows: yeast TOR pathway RPL19A-GFP modulators, primary screen, cell-based, S. cerevisiae, multiplex flow cytometry (AID 1862; in the data active = percent of DMSO control GFP below about 86%;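 note: lower values mimic rapamycin by blocking the RPL19A rise seen in DMSO cells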). Conditions: S. cerevisiae RPL19A-GFP strain, flow cytometry fluorescence, 3 h; at 10 µM; stronger effect = lower value. (In flow cytometry, cells or beads pass a laser one at a time.)
Assay [2] can be described thus: modulators of MEP2-GFP levels in yeast, primary screen, S. cerevisiae, multiplex flow cytometry (AID 1867;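 active = GFP response, as percent of the DMSO control, above the screen-wide mean plus 3 SD, about 139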;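 note: median GFP channel fluorescence of barcode-gated MEP2-GFP cells measured by flow cytometry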). The following applies: S. cerevisiae MEP2-GFP strain, 3 h, at 10 µM, stronger effect = higher value.
Assay [3] is described as follows: modulators of CIT2-GFP expression in yeast, primary screen, S. cerevisiae, GFP fusion, multiplex flow cytometry (AID 1870;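 active = percent response above a set limit, the screen-wide mean plus 3 SD, cut at about 130% in these data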;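 note: barcoded CIT2-GFP strain pooled with four other GFP strains with rapamycin as positive control; median GFP fluorescence per well over plate mean of DMSO wells so 100% = DMSO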). The following applies: 3 h, at 10 µM, stronger effect = higher value.
A short description of assay [4]: modulators of LAP4-GFP expression in yeast, primary screen, S. cerevisiae, multiplex flow cytometry (AID 1873;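 active = GFP signal, as percent of the solvent control, above the screen mean plus 3 SD, about 149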). The following applies: 3 h, at 10 µM, stronger effect = higher value.
A short description of assay [5]: modulators of AGP1-GFP expression in yeast TOR pathway, primary screen, cell-based, multiplex flow cytometry, S. cerevisiae (AID 1887;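 active = GFP signal above the screen-wide mean plus 3 SD, that is over about 124.5% of the solvent control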;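 note: AGP1-GFP fusion strain of S. cerevisiae within a five-strain barcoded multiplex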). The following applies: 3 h, at 10 µM, stronger effect = higher value.
The nature of assay [6]: inhibitors of CD8+ T cell-vesicle binding, pilot screen, LFA-1/ICAM-1 modulator project, MLPCN validation set, flow cytometry (AID 2523;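 active = response below a set limit, under 55% cells CD8-positive and vesicle-bound, and CD8 cells' 90th-percentile brightness under 279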;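 for vesicle binding response: mean PE anti-B7-1 fluorescence of CD8+ cells relative to row control; 100% = QL9-loaded vesicles with DMSO vehicle in the same plate row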). Conditions: 2C mouse CD8+ T cells, at 7 µM, stronger effect = lower value; double positive events: measured here: CD8+/vesicle+ event percentage.
The target in assay [7] is Integrin beta-1 (Homo sapiens) + Integrin alpha-4 (Homo sapiens) (UniProt P13612+P05556). Put plainly: inhibition of HUTS-21 binding to VLA-4, pilot screen, VLA-4 allosteric modulator project, U937 cells, HUTS-21 mAb, flow cytometry, validation set (AID 2674;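 active = inhibition above 50%, about 3 SD of the validation set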;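 note: antibody binding induced by the VLA-4 ligand LDV present at three times its Kd; 0% = LDV ligand with antibody and no compound and 100% = antibody without LDV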). Conditions: HUTS-21 LIBS mAb binding, at 6.7 µM, stronger effect = higher value.
Assay [8] in a line: superoxide lowering in aged yeast cells, pilot screen, validation compound set (AID 2706;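 active = superoxide response below 65% of plate, a cut near 3 SD across the whole screen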;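 note: yeast exposed to compound for one week at 30 degrees C before staining; 100% = mean of all compound wells on the same plate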). The following applies: S. cerevisiae aging, superoxide DHE fluorescence; at 10 µM; stronger effect = lower value.
Assay [9] has as its target Beta-adrenergic receptor kinase 1 (Homo sapiens) (UniProt P25098). The assay can be described thus: GRK2 binders displacing RNA aptamer, biochemical, validation, human GRK2, bead flow cytometry (AID 488806;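 active = aptamer binding inhibition above 30%, about 3 SD of noise from non-fluorescent compounds; inactive = inhibition at or below 30%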). Conditions: bead-bound GRK2, FAM-aptamer displacement, at 10 µM, stronger effect = higher value.
Assay [10] concerns the target Beta-2 adrenergic receptor (Homo sapiens) (UniProt P07550). The assay can be described thus: beta2AR agonists driving receptor internalization, pilot screen, cell-based, FAP fluorogen, flow cytometry, validation set (AID 504459;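 active = percent response above 42, roughly 3 SD of non-fluorescent test compounds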;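 note: agonist-driven loss of surface beta2AR via internalization measured by FAP dye flow cytometry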). Conditions: Am2.2-beta2AR cells, FAP surface receptor flow cytometry; at 10 µM; stronger effect = higher value.
Assay [11] concerns the target AP-2 complex subunit beta (Homo sapiens) (UniProt P63010). The assay can be described thus: inhibitors of arrestin peptide binding to AP2, pilot screen, biochemical, validation set, GST-AP2 beads, flow cytometry (AID 504541;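 active = inhibition above 54%, about 3 SD of non-fluorescent compounds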;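 note: AP2 carries R879A mutation and is captured from E. coli lysate; bead-bound FITC arrestin peptide fluorescence measuring arrestin peptide binding to AP2; 0% = DMSO wells and 100% = excess unlabeled arrestin peptide control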). The following applies: FITC arrestin peptide, at 10 µM, stronger effect = higher value.
Assay [12] in a line: yeast V-ATPase proton transport modulators, S. cerevisiae, pHLuorin, HTS validation (AID 504600; in the data active = response above about 15%;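 note: plate controls were DMSO for no effect and reference compound for full effect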). The following applies: S. cerevisiae pHLuorin cytosolic pH, at 10 µM, stronger effect = higher value.
Assay [13] relates to anti-desmoglein-3 scFv antibody binding to human DSG3. Put plainly: inhibitors of anti-DSG3 scFv binding to DSG3, pilot screen, biochemical, validation compound set, bead-based, flow cytometry (AID 588368;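 active = binding below the plate cutoff, the plate median minus 3 SD, with a reading above zero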;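 note: signal is the median channel fluorescence of bead-bound GFP antibody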). The following applies: Protein G beads, DSG3-Fc, scFv-GFP binding, at 10 µM, stronger effect = lower value.
The subject of assay [14] is Botulinum neurotoxin type F light chain protease (Clostridium botulinum). The assay can be described thus: Botulinum neurotoxin type F light chain protease inhibition, multiplex microsphere flow cytometry, validation set (AID 588459; call rule not given here). The following applies: multiplex microsphere protease substrate cleavage assay, at 10 µM, stronger effect = higher value.
The target of assay [15] is Botulinum neurotoxin type A (Clostridium botulinum) (UniProt P0DPI0). Put plainly: BoNT/A light chain protease inhibitors, biochemical, multiplex microsphere flow cytometry, validation set (AID 588460; call rule not given here). The following applies: at 10 µM, stronger effect = higher value.
The target of assay [16] is Lethal factor (Bacillus anthracis) (UniProt P15917). The assay can be described thus: Lethal factor protease inhibitors, Bacillus anthracis, multiplex microsphere cleavage assay, validation set (AID 588461; call rule not given here). The following applies: flow cytometry, at 10 µM, stronger effect = higher value.
The nature of assay [17]: inhibitors of fungal efflux pumps CDR1, CDR2, MDR1, pilot screen, validation compound set, multiplex, phenotypic (AID 588506;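 active = efflux inhibition above 0.42, the validation set average plus 4 SD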;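 note: Nile Red retained in cells so higher fluorescence means more efflux inhibition; 0 = negative control wells and 1 = enniatin B 25 µM full block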). The following applies: S. cerevisiae pump-expressing triplex, Nile Red efflux flow cytometry; at 10 µM; stronger effect = higher value.
The target in assay [18] is ATP-binding cassette sub-family B member 6 (Homo sapiens) (UniProt Q9NP58). Put plainly: ABCB6 transporter inhibitors, pilot screen, K562-ABCB6 cells, flow cytometry, validation set (AID 588550;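 active = inhibition above the screen-wide mean plus 3 SD, about 51%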;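 note: 0% = DMSO wells and 100% = benzethonium chloride 70 µM positive control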). Conditions: K562-ABCB6 porphyrin accumulation, 1 h, at 10 µM, stronger effect = higher value.
The nature of assay [19]: promoters of myeloid differentiation in arrested cells, primary screen, cell-based, GFP/MAC1 double positive, flow cytometry, validation set (AID 588685;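 active = differentiation response of at least 50%, scaled between solvent and reference control, from cells with both markers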;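 note: compound exposure lasts four days before antibody staining and flow analysis; 0% = DMSO wells and 100% = 5 µM fulvestrant positive control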). The following applies: ER-HoxA9 marrow cells, stronger effect = higher value.
In assay [20] the target is GTPase HRas (Homo sapiens) (UniProt P01112). Put plainly: inhibitors of GTP binding to wildtype Ras, dose response, biochemical, multiplex bead flow cytometry (AID 1335). Conditions: bead-based flow cytometry, Bodipy-GTP binding to GST-Ras; at 100 µM (top of the series).
GTPase HRas (Homo sapiens), sequence (P01112 whole entry, looked up): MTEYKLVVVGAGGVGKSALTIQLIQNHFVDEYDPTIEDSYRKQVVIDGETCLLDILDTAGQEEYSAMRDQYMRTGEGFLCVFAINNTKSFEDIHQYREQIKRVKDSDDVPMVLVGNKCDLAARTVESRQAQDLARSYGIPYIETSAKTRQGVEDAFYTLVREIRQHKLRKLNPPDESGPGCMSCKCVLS

Lethal factor (Bacillus anthracis), sequence (P15917 whole entry, looked up): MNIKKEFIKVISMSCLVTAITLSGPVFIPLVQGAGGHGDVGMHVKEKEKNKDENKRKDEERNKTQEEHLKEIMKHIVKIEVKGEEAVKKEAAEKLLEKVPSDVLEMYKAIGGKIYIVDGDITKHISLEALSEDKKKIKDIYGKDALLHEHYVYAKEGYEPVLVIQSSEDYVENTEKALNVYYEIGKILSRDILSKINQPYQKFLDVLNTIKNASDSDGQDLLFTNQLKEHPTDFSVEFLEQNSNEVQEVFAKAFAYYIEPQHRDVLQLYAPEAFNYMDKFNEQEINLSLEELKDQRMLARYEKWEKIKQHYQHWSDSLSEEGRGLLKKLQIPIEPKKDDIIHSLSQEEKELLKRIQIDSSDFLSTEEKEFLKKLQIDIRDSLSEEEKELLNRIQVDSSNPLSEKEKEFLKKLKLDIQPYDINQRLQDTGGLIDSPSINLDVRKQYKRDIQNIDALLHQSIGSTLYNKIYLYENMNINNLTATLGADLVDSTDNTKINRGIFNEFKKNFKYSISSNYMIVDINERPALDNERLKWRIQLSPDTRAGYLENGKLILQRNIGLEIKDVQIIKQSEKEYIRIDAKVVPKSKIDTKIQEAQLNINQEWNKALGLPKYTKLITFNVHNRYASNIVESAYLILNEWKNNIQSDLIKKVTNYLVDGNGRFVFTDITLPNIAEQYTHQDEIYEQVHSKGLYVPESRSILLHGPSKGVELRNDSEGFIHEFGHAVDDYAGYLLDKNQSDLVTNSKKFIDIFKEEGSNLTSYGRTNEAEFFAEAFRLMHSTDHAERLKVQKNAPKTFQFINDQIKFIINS
Botulinum neurotoxin type A (Clostridium botulinum), sequence (P0DPI0 whole entry, looked up): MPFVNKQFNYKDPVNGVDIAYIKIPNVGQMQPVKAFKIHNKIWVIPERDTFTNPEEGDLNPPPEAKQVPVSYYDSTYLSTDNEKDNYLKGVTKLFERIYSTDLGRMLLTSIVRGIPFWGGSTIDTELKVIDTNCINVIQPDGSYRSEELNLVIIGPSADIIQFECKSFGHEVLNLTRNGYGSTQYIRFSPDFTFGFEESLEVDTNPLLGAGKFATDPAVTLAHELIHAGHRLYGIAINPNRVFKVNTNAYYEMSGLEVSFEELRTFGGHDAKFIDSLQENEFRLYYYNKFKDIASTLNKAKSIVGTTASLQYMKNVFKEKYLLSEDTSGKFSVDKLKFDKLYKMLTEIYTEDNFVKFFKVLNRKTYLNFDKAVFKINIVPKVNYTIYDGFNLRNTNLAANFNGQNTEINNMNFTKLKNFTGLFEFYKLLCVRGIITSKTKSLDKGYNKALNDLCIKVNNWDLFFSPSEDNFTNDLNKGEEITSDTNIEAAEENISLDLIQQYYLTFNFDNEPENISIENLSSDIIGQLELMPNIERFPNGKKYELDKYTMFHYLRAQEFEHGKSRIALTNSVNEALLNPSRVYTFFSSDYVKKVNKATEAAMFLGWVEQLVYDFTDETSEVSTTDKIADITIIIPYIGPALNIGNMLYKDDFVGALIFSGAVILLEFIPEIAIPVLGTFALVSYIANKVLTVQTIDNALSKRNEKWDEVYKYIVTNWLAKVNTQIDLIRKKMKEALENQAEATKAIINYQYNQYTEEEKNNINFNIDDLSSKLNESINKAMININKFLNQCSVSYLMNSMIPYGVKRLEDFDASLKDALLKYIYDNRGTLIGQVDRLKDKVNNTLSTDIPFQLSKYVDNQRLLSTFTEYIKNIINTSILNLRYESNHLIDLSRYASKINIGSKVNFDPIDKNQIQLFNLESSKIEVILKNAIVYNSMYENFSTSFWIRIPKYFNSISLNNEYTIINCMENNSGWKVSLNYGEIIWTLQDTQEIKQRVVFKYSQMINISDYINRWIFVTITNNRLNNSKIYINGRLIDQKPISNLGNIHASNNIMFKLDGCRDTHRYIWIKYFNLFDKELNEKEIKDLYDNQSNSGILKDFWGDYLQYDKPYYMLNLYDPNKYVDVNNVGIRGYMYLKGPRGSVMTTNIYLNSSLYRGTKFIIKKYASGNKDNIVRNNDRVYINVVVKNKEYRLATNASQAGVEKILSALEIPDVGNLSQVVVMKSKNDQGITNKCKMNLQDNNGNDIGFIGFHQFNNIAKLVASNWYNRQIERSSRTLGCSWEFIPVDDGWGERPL
AP-2 complex subunit beta (Homo sapiens), sequence (P63010 whole entry, looked up, one chain of several): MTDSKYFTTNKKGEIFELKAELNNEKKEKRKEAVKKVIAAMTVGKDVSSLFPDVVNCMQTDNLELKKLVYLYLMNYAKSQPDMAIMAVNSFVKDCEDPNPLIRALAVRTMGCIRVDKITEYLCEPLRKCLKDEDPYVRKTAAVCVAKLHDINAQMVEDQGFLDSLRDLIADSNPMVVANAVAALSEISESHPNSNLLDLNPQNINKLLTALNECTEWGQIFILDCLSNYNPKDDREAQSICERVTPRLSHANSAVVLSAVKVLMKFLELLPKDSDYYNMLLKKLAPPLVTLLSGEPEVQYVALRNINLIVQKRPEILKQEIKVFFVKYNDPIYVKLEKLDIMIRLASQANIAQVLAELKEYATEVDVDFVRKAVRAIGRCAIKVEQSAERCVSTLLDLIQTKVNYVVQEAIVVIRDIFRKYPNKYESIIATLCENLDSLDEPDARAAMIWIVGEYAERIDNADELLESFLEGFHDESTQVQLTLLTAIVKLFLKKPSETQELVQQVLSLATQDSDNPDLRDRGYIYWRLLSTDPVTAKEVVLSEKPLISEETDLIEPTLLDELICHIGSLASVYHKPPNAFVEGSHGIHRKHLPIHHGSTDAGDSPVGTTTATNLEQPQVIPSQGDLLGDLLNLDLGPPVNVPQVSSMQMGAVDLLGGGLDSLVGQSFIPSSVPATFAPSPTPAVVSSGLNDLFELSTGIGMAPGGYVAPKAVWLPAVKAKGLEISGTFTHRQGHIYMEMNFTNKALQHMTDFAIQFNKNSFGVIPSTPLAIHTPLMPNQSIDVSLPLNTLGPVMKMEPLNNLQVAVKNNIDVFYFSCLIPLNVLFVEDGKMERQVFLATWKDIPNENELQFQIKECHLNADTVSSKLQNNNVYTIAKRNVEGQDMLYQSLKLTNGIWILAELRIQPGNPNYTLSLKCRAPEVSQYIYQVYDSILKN
Beta-2 adrenergic receptor (Homo sapiens), sequence (P07550 whole entry, looked up): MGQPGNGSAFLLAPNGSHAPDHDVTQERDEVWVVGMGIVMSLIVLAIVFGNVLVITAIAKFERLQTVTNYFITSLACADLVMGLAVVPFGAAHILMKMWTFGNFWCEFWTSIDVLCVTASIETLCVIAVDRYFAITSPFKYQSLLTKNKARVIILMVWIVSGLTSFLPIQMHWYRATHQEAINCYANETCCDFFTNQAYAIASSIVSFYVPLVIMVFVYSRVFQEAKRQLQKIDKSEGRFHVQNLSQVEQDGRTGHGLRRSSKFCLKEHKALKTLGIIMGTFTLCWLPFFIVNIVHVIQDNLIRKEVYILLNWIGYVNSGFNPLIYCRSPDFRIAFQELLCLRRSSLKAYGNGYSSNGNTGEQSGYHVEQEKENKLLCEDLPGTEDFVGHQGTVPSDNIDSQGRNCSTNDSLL
Beta-adrenergic receptor kinase 1 (Homo sapiens), sequence (P25098 whole entry, looked up): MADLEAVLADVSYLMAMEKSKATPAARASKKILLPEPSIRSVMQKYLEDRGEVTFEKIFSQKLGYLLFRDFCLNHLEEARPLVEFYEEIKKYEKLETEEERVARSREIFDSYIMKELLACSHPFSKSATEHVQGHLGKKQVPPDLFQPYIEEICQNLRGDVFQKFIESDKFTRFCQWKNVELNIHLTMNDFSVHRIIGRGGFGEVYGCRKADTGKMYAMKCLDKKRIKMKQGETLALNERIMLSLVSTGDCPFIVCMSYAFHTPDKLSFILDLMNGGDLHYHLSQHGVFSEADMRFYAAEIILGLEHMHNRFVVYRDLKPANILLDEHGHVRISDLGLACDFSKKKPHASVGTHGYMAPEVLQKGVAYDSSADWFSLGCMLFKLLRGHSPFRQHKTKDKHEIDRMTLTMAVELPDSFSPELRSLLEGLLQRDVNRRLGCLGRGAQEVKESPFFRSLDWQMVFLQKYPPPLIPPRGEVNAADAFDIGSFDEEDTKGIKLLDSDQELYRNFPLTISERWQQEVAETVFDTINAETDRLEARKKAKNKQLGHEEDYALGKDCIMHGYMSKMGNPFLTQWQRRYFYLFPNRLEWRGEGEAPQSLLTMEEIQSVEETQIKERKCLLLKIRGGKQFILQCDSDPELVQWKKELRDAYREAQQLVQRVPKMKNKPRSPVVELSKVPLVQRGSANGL

As for `C[C@]12CC[C@@H](O)C[C@@H]1CC[C@@H]1[C@@H]2CC[C@]2(C)[C@@H](O)CC[C@@H]12`, in assay [1], the percent of DMSO control GFP is 95.4% (inactive). In addition, the GFP response vs DMSO is 107% (inactive) in assay [2] and 150% (active) in assay [4]. Also, the percent response of DMSO control in assay [3] is 83% (inactive). Moreover, in [5], the GFP response, % of DMSO was 106% (inactive). Also, the double positive events in assay [6] came to 58.5%. Besides, the vesicle binding response in assay [6] was 122% (inactive). Further, the inhibition (usually the change of the read-out against control, counted positive when it falls) in [7] was -7.79% (inactive); in assay [11] it was -7.18% (inactive); in assay [14], 1.2% (inactive); in assay [15], 0.9% (inactive); in assay [16] it was 3.5% (inactive); in assay [18], 7% (inactive). In addition, the superoxide response (% of plate) in assay [8] is 98% (inactive). The aptamer binding inhibition in [9] was 3% (inactive). Besides, the response in [10] is 0.4% (inactive); in assay [12], 2.4% (inactive). In addition, the binding (% of control) in [13] is 103% (inactive). The efflux inhibition (fraction of control) in [17] was 0.08 (inactive). Moreover, the differentiation response in assay [19] is -13.3% (inactive).
As for `CC12CN3CC(C)(CN(C1)C31CCOCC1)C2=O`, the percent of DMSO control GFP in assay [1] is 92.6% (inactive). Besides, the GFP response vs DMSO is 145% (active) in assay [2] and 90.2% (inactive) in assay [4]. The percent response of DMSO control in assay [3] is 101% (inactive). In addition, in [5], the GFP response, % of DMSO was 94.5% (inactive). Besides, the double positive events in assay [6] is 65.1%. The vesicle binding response in [6] is 166% (inactive). Moreover, the inhibition was 5.49% (inactive) in assay [7]; 40.7% (inactive) in [11]; 1.2% (inactive) in [14]; 0.1% (inactive) in [15]; -2.4% (inactive) in [16]; 13% (inactive) in [18]. Besides, the superoxide response (% of plate) in [8] is 90% (inactive). Also, the aptamer binding inhibition in assay [9] was 2% (inactive). Further, the response in assay [10] is 3.7% (inactive); in assay [12], -6.81% (inactive). In assay [13], the binding (% of control) is 100% (inactive). Besides, the efflux inhibition (fraction of control) in assay [17] was -0.09 (inactive). Moreover, the differentiation response in assay [19] is -2.46% (inactive).
With `CCCCN1C(=O)/C(=C\c2ccco2)C(=O)N(CCc2ccccc2)C1=O`, the GTP binding, percent of control in [20] came to 131%.
`Cc1cc(OCCCn2cc(C(=O)O)c3ccccc32)ccc1Cl` gave a GTP binding, percent of control in assay [20] of 83.9%.
Still for that read-out and setting: the figure for `O=C(O)c1cn(Cc2ccc(Cl)cc2)c2ccccc12` is 89.3%; for `O=C(O)c1cn(Cc2ccc(Br)cc2)c2ccccc12` it is 104%; for `CCOCCCn1c(N)c(C(=O)Nc2sc3c(c2C(=O)OC)CCCC3)c2nc3ccccc3nc21` it is 122%.
With `CCN(CC)c1ccc(/C=N/c2sc3c(c2C#N)C2CCN3CC2)c(O)c1`, the GTP binding, percent of control in [20] was determined as 104%.
Same read-out and setting: the figure for `Cc1ccc(-n2c(O)c(/C=N/c3ncc(Br)cc3Br)c(=O)[nH]c2=O)cc1` is 116%; for `O=c1[nH]c(=S)[nH]c(O)c1N=Nc1cc2c(cc1[N+](=O)[O-])OCO2` it is 66.6%.
In turn, `Cc1nc2c(=O)n(C)c(=O)nc-2n(C)n1` returned a GTP binding, percent of control in assay [20] of 98.5%.
With `CC[C@@H]1C(=O)OC[C@@H]1Cc1cncn1C`, the percent of DMSO control GFP in assay [1] is 89.8% (inactive). The GFP response vs DMSO in assay [2] was 144% (active); in assay [4], 88% (inactive). For the same compound, the percent response of DMSO control in assay [3] is 112% (inactive). For the same compound, in [5], the GFP response, % of DMSO is 86.3% (inactive). The double positive events in assay [6] is 65.5% and 68.4%. Also, in [6], the vesicle binding response is 171% (inactive) and 339% (inactive). The inhibition was 13.2% (inactive) and 5.49% (inactive) in assay [7]; 14.2% (inactive) and -5.27% (inactive) in assay [11]; -1.2% (inactive) and -3.1% (inactive) in assay [14]; -0.7% (inactive) and 0.7% (inactive) in assay [15]; -1.2% (inactive) and 7% (inactive) in assay [16]; 3% (inactive) and 12% (inactive) in [18]. Besides, in [8], the superoxide response (% of plate) was 82.6% (inactive) and 106% (inactive). Besides, in assay [9], the aptamer binding inhibition is 7% (inactive) and 4% (inactive). Besides, the response in [10] is 1.92% (inactive) and 3.7% (inactive); in assay [12], -2.39% (inactive) and 0.38% (inactive). Besides, the binding (% of control) in assay [13] is 104% (inactive) and 95.6% (inactive). Moreover, the efflux inhibition (fraction of control) in assay [17] is 0.16 (inactive) and 0.05 (inactive). Moreover, the differentiation response in [19] is 14.7% (inactive) and 20.5% (inactive).
Turning to `O=c1[nH]c(=S)[nH]c(O)c1N=Nc1ccc(S(=O)(=O)N2CCc3ccccc32)cc1`, the GTP binding, percent of control in assay [20] turned out to be 95.9%.
Same read-out and setting: the figure for `COc1ccc(-c2cc(=NCCCCCC(=O)O)c3cc(C)ccc3o2)cc1` is 66.2%; for `CC1(C)CC(n2[nH]c(=O)c3c2NC(=O)CSC3c2ccccc2)CCO1` (centres undefined) it is 86.2%; for `Cc1ccc(C)c(OCCCn2cc(C(=O)O)c3ccccc32)c1` it is 88.6%.
In turn, `O=C(O)c1cn(Cc2ccc(F)cc2)c2ccccc12` returned a GTP binding, percent of control in assay [20] of 112%.
Still for that read-out and setting: the figure for `CN1C(=O)N(C)C(=O)C2(Cc3c(ccc4ccccc34)N(C)C2)C1=O` is 82.6%; for `O=C(O)c1cn(Cc2ccccc2F)c2ccccc12` it is 106%; for `CN(C)c1ccc(/C=C/C=C2/C(=O)NC(=O)N(c3ccccc3)C2=O)cc1` it is 81.4%.
Consider `Cc1nn(Cc2ccccc2)c(Cl)c1C(=O)O`, for which, in [20], the GTP binding, percent of control is 86.7%.
On the same count and under the same terms, the figure for `CCOC(=O)c1c(NC(=O)c2c(N)n(CCCOC)c3nc4ccccc4nc23)sc2c1CCCC2` is 144%.
`C[C@H](O)[C@H]1CC[C@H]2[C@@H]3CCC4=CC(=O)CC[C@]4(C)[C@H]3CC[C@]12C`: the percent of DMSO control GFP in [1] is 98.9% (inactive). The GFP response vs DMSO was 103% (inactive) in assay [2] and 126% (inactive) in assay [4]. Further, the percent response of DMSO control in [3] was 91.3% (inactive). For the same compound, the GFP response, % of DMSO in [5] was 89.6% (inactive). In assay [6], this compound registered a double positive events of 61%. Moreover, the vesicle binding response in [6] is 104% (inactive). Moreover, the inhibition in [7] was 11% (inactive); in [11], -3.68% (inactive); in assay [14], -0.6% (inactive); in assay [15] it was 0.2% (inactive); in assay [16], 2.8% (inactive); in assay [18] it was 9% (inactive). Also, the superoxide response (% of plate) in assay [8] is 106% (inactive). The aptamer binding inhibition in assay [9] was 0% (inactive). Besides, the response was -3.16% (inactive) in [10] and -6.77% (inactive) in assay [12]. In addition, the binding (% of control) in [13] is 102% (inactive). Further, the efflux inhibition (fraction of control) in assay [17] was -0.17 (inactive). Further, the differentiation response in assay [19] was -4.57% (inactive).
